Assay outcomes (PubChem BioAssay)
An excerpt weighted towards active compounds, which were near 27% of everything screened.
CYP2C9 inhib: inhibitors of human CYP2C9. CYP2C9 Supersomes, luciferin-H conversion, luminescence. inhibition, % at 5 µM. 96,000 tested, 20% active. AID 777;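 active means blocking of liver enzyme CYP2C9 beyond about 50% at 5 µM, limit read from the data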
Target sequence (P11712 whole entry, looked up): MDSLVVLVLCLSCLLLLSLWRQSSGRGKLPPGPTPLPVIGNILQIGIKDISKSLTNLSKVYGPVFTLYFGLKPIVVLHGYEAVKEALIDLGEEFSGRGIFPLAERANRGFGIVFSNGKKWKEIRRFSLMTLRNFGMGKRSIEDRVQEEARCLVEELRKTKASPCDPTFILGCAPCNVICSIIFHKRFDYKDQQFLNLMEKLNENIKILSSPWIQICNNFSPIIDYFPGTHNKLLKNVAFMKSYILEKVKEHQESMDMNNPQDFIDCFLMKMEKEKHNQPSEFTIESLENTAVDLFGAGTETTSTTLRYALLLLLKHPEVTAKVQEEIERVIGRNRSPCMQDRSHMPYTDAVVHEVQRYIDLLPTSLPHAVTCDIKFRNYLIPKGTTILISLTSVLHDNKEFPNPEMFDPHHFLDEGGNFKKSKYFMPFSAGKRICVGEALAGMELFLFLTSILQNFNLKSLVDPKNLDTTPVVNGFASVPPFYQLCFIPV
sEH inh: blocks human soluble epoxide hydrolase activity; inhibition, % at 2 µM; 91,000 tested, 0.34% active; recombinant human sEH enzymatic activity assay; AID 707; in the data active means inhibition above about 80%
CYP2C19 inh: blocks human cytochrome P450 2C19; P33261; CYP2C19 Supersomes, luciferin-H EGE luminescence, 30 min; inhibition, % at 5 µM; 96,000 tested, 21% active;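 active means CYP2C19 inhibition above a set limit at 5 µM in the primary screen, cut at about 50% in these data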;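 further: plate controls were negative control wells for no effect and 2.5 mM tranylcypromine positive control for full effect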
sEH activator: activators of human soluble epoxide hydrolase; 91,000 tested, 0.04% active; AID 717; P34913; activation, % at 2 µM; purified human sEH enzymatic activity, activator screen; in the data active means activation above about 37%
CYP2C19 act: cytochrome P450 2C19 (human) activation; activation factor at 5 µM; AID 1025; P33261; recombinant CYP2C19, luciferin-H EGE luminescence; active compounds read high; 0 = fully inhibited enzyme, 1 = untreated enzyme; 96,000 tested, under 10 active;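 active means activation factor of at least 2 at 5 µM in the primary screen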;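 further: 0 = wells with 2.5 mM tranylcypromine and 1 = vehicle-only wells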
CYP2C9 act: CYP2C9 (human) activation; P11712; recombinant CYP2C9, luciferin-H conversion, luminescence; active compounds read high; factor 1 = untreated enzyme, 0 = blocked; activation factor at 5 µM; 96,000 tested, 1.4% active; AID 1024;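 active means activation factor of 2 or more for CYP2C9 at a 5 µM dose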;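 further: 0 = sulfaphenazole-blocked wells and 1 = vehicle-only wells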
Starred values were filed as active, the others as inactive; x = not tested or not shown.

SMILES	CYP2C9 inhib	sEH inh	CYP2C19 inh	sEH activator	CYP2C19 act	CYP2C9 act
O=S(=O)(c1ccccc1)N1CCCC1c1nc2ccccc2s1 (stereo unspecified)	21.0	12.7	18.6	-10.6	0.8	0.8
COc1cccc(-c2noc(-c3cccnc3)n2)c1	18.3	6.8	24.5	-8.0	0.8	0.8
Cc1nn(Cc2c(Cl)cccc2Cl)c(C)c1NC(=O)/C=C/c1cnn(C)c1C	18.8	-1.5	3.2	2.5	1	0.8
CCC(CC)C(=O)Nc1c(C)n(C)n(-c2ccccc2)c1=O	51.2*	-9.7	2.7	12.1	1	0.5
CCOc1ccc(-c2csc(N)c2C(=O)OC)cc1	70.6*	-0.8	65.6*	1.1	0.3	0.3
O=C(c1cnsn1)N1CCN(c2ccccn2)CC1	-65.3	-8.7	27.4	6.8	0.7	1.7
O=C(Cc1cccc2ccccc12)NNC(=O)c1cccs1	-2.1	-3.1	40.8	4.1	0.6	1
O=C1c2ccccc2C(=O)N1Cc1nc2ccccc2c(=O)n1Cc1ccco1	9.5	x	7.0	x	0.9	0.9
O=C(Cn1c(=O)c2c(ncn2C2CCCC2)n(Cc2ccccc2)c1=O)N1CCc2ccccc21	12.7	-6.7	11.2	6.2	0.9	0.9
COc1cccc(C(=O)COC(=O)C(C)N2C(=O)C3C4C=CC(C4)C3C2=O)c1 (stereo unspecified)	33.2	-10.5	30.5	9.7	0.7	0.7
c1ccc2c(c1)ccc1nnc(SCc3ccc4c(c3)OCO4)n12	35.8	1.8	47.9	-4.4	0.5	0.6
Cc1sc2ncnc(NCc3ccccc3)c2c1C	46.7	-1.5	75.2*	1.4	0.2	0.5
O=C(COC(=O)c1ccccn1)NCc1ccccc1	4.9	x	68.6*	x	0.3	1
COc1ccc(NS(=O)(=O)c2ccc(SC)cc2)c(OC)c1	-60.1	6.3	87.0*	-4.4	0.1	1.6
Cc1nc2ccc(CCO)cc2s1	x	6.2	x	-7.1	x	x
CC1(C(=O)NC2CCCCCCC2)CCC(=O)N1Cc1cccs1 (stereo unspecified)	-28.2	-6.5	71.3*	9.0	0.3	1.3
Cc1cc(C(=O)OCCN2C(=O)c3ccccc3C2=O)c2ccccc2n1	75.1*	x	67.5*	x	0.3	0.2
CCCCn1c(-c2nn(C)c(C)c2Cl)n[nH]c1=S	18.2	-1.4	18.9	3.1	0.8	0.8
CCCn1nnnc1-c1ccc(Cl)cc1	-0.9	11.7	21.7	-9.2	0.8	1
O=C(O)c1cccc(C(=O)Nc2cccc(NC(=O)C3CCCO3)c2)c1 (stereo unspecified)	29.4	x	61.7*	x	0.4	0.7
Cc1ccccc1NC(=O)Cc1nnc(SCC(=O)c2ccc(Br)cc2)n1C	28.2	3.0	35.8	-0.1	0.6	0.7
O=C(c1cccc(F)c1)N1CCN(CC2CC3C=CC2C3)CC1 (stereo unspecified)	31.8	6.7	89.9*	-7.1	0.1	0.7
C=CCNC(=O)CCCOc1ccc(C)cc1	59.7*	3.8	72.6*	-9.1	0.3	0.4
Cc1ccc(CCNC(=O)C2CCN(C(=O)c3sccc3-n3cccc3)CC2)cc1	32.2	51.3	34.2	-51.0	0.7	0.7
C=CCn1c(CCC(=O)Nc2ccc(C)c(Cl)c2)nnc1SCC(=O)Nc1ccccc1C	64.0*	-4.4	30.1	4.5	0.7	0.4
SMILES	CYP2C9 inhib	sEH inh	CYP2C19 inh	sEH activator	CYP2C19 act	CYP2C9 act
CCOC(=O)c1c(-c2ccncc2)csc1N	66.4*	-0.4	49.4	-1.5	0.5	0.3
COc1ccc(C(=N/O)/C(=N/O)c2ccc(OC)cc2)cc1	26.7	-7.0	59.6*	8.1	0.4	0.7
S=C1NCCOCCOCCOCCNC(=S)NCCOCCOCCOCCN1	x	-3.3	x	6.3	x	x
CC(CN1CCCCC1)OC(=O)c1cc2ccccc2o1 (stereo unspecified)	-10.0	x	-5.9	x	1.1	1.1
COc1ccc(OC)c(C2C3=C(N=C4SCC(=O)N42)c2ccccc2CC3)c1 (stereo unspecified)	47.3	13.9	44.2	-14.3	0.6	0.5
CCOC(=O)c1cccc(NC(=O)CSc2nc3cccnc3n2C)c1	49.2	x	58.5*	x	0.4	0.5
O=C(COc1cccc2ccccc12)N1CCN(c2ccccc2)CC1	-71.7	-17.9	95.3*	15.8	0	1.7
O=C(c1cccs1)N1CCN(Cc2cccnc2)CC1	36.9	x	82.9*	x	0.2	0.6
Nc1c(NC2CCCCC2)c2ccccc2oc1=O	16.8	-1.6	35.0	6.8	0.7	0.8
CCCN1CCN(CCCNC(=O)C2CCCN(c3nnc(-n4cccc4)s3)C2)CC1 (stereo unspecified)	-1.6	8.5	-18.3	-9.7	1.2	1
O=C(CNS(=O)(=O)c1cccs1)N1CCN(c2ccccn2)CC1	-17.0	2.4	1.9	-2.4	1	1.2
COc1ccc(S(=O)(=O)N(CCCN2CCCC2=O)Cc2cc3c(C)cc(C)cc3[nH]c2=O)cc1	93.5*	3.6	65.1*	-4.9	0.3	0.1
CNCCCNCc1ccc(SC)cc1	3.4	9.8	0.8	-8.4	1	1
Cc1ccc(S(=O)(=O)CCc2nc3ccccc3s2)cc1C	28.9	-1.1	57.7*	3.5	0.4	0.7
CC(=O)Nc1ccc(S(=O)(=O)NC2=C(N3CCN(Cc4ccccc4)CC3)C(=O)c3ccccc3C2=O)cc1	79.9*	4.8	76.2*	-6.5	0.2	0.2
Cn1c(NCCCO)nc2c(c1=O)C1(CCCCC1)Cc1ccccc1-2	82.9*	-1.9	77.5*	-0.1	0.2	0.2
COCCNc1oc(-c2ccc(F)cc2)nc1C#N	29.5	1.6	30.2	-3.0	0.7	0.7
CC(C)Cc1[nH]c(=O)c(C#N)c2c1CCCC2	26.8	-9.3	-7.4	13.3	1.1	0.7
Cn1c(=O)c2c(SC3CCCC3)nc(C3CC3)nc2n(C)c1=O	7.5	x	-3.3	x	1	0.9
Cc1cc(C(=O)NCc2cccs2)c(C)o1	3.5	-2.6	50.4*	-2.8	0.5	1
Cc1noc(C)c1CSc1nc2ccccc2c(=O)n1-c1ccccc1	84.2*	-3.1	37.4	3.6	0.6	0.2
CCOC(=O)N1CCN(C(=O)CN(Cc2ccccc2)S(=O)(=O)c2ccc(OC)c(Cl)c2)CC1	54.9*	4.5	88.8*	-6.4	0.1	0.5
COC(=O)c1ccccc1S(=O)(=O)N(Cc1cc2ccc(OC)cc2[nH]c1=O)CC1CCCO1 (stereo unspecified)	89.7*	x	37.6	x	0.6	0.1
O=S(=O)(Cc1cnc(Cl)s1)c1ccccc1	7.4	-9.2	47.4	11.8	0.5	0.9
COc1cccc(NC(=O)Cn2c(=O)n(CCCC(=O)NCc3ccco3)c(=O)c3ccccc32)c1	18.0	x	30.0	x	0.7	0.8
